Source: a collection of fitness landscapes (doi:10.1016/j.celrep.2020.107928)
The full ranking holds about 81,000 sequences; the median of “one-hybrid fitness for binding parS DNA” is about -0.17, and the highest 2% start at about 0.51. The full list was thinned out, with the highest values kept by preference.

B1: Caulobacter ParB omega fusion; a variant is named by its letters at X, in order, B8GW30 (parent)
chain: MESVVVGEPGMSEGRRGLGRGLSALLGEVDAAPAQAPGEQLGGSREAPIEILQRNPDQPRRTFREEDLEDLSNSIREKGVLQPILVRPSPDTAGEYQIVAGERAWRAAQRAGLKTVPIMVRELDDLAVLEIGIIENVQRADLNVLEEALSYKVLMEKFERTQENIAQTIGKSXSHVANXMRLLXLPDEVQSYLVSGELTAXHARAIAAAADPVALAKQIIEGGLSVRETEALARKAPNLSAGKSKGGRPPRVKDTDTQALESDLSSVLGLDVSIDHRGSTGTLTITYATLEQLDDLCNRLTRGI

Variants of: B1
Experiment: one-hybrid fitness for binding parS DNA (scaled: cognate 1, non-cognate 0); higher = stronger binding
Conditions: with parS DNA site
In short: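 Bacterial one-hybrid selection in E. coli USO rpoZ- hisB- pyrF- with a HIS3 reporter carrying the site 19 bp from the promoter, screening Caulobacter ParB libraries with four specificity codons randomised (NNS). Cells grew 48 hours at 37°C on M9-minus-histidine plus 0.1 mM IPTG and 5 mM 3-AT. Plasmids before and after selection were Illumina-sequenced, three replicate libraries pooled, and variants under 10 reads dropped. Fitness is the log change in variant-to-wild-type read ratio, rescaled to cognate 1, non-cognate 0.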

Variant | one-hybrid fitness for binding parS DNA
NFVC | ≤ 0.2
RFKC | 0.991
RFVC | 0.753
DFKC | ≤ 0.2
NFKC | ≤ 0.2
DFVC | ≤ 0.2
ARWW | 0.23
ICDS | ≤ 0.2
HSSC | ≤ 0.2
IVSG | 0.263
STPM | ≤ 0.2
SILY | ≤ 0.2
RTFT | 0.911
RTAR | ≤ 0.2
RTFM | 0.334
RTAT | 0.918
RTFQ | 0.26
RTAQ | ≤ 0.2
EICA | ≤ 0.2
RNHW | ≤ 0.2
GQRT | ≤ 0.2
LGMH | ≤ 0.2
QVAS | ≤ 0.2
REAA | ≤ 0.2

Variant | one-hybrid fitness for binding parS DNA
RMFA | 0.61
RMAA | 0.59
RGFA | 0.215
RNAA | 0.456
NNVS | ≤ 0.2
HPRW | ≤ 0.2
RKGE | ≤ 0.2
RIWS | 1.05
RILH | ≤ 0.2
RIWP | 0.223
RIRD | ≤ 0.2
RIHD | ≤ 0.2
RIHN | 0.463
RIRP | ≤ 0.2
RILS | 1.04
RIHS | 0.97
RIRS | 0.874
RILP | ≤ 0.2
RIWD | ≤ 0.2
YILC | ≤ 0.2
NTNE | ≤ 0.2
HGYW | ≤ 0.2
PCLT | ≤ 0.2
RIYH | ≤ 0.2

Variant | one-hybrid fitness for binding parS DNA
RIYS | 1.07
RIYN | 0.476
VRVS | ≤ 0.2
VYCV | ≤ 0.2
VANG | ≤ 0.2
RVKT | 0.761
RVKN | 0.46
RVVP | ≤ 0.2
RVVT | 0.795
RVVH | ≤ 0.2
RVKD | ≤ 0.2
SDSY | ≤ 0.2
RRMV | ≤ 0.2
RSHQ | ≤ 0.2
RIHY | 0.461
RLHM | 0.321
RIHF | ≤ 0.2
RIHG | 1.02
RLHG | 1.01
REHG | 0.236
RCHG | 0.994
RLHQ | ≤ 0.2
RDHG | ≤ 0.2
RPHG | ≤ 0.2

Variant | one-hybrid fitness for binding parS DNA
RSHG | 1
CRRT | ≤ 0.2
TFGN | ≤ 0.2
FDPG | ≤ 0.2
QNIS | ≤ 0.2
FWAR | ≤ 0.2
TTPY | ≤ 0.2
NYDR | ≤ 0.2
DKHC | ≤ 0.2
YHHS | ≤ 0.2
RHGM | 0.232
RHQF | ≤ 0.2
RHCD | ≤ 0.2
RHSY | 0.41
RHGT | 0.832
RHQK | ≤ 0.2
RHGF | ≤ 0.2
RHQT | 0.853
RHSF | ≤ 0.2
RHCN | 0.381
RHST | 0.854
RHCT | 0.766
WKSA | ≤ 0.2
NGKG | ≤ 0.2

Variant | one-hybrid fitness for binding parS DNA
MLAT | ≤ 0.2
AQPR | ≤ 0.2
VSSM | ≤ 0.2
GPRN | ≤ 0.2
MTAN | ≤ 0.2
FTMR | ≤ 0.2
TSLA | ≤ 0.2
VLVS | ≤ 0.2
TYKP | ≤ 0.2
SNHT | ≤ 0.2
RHYT | 0.806
RHWR | ≤ 0.2
RHRM | 0.277
RHYK | ≤ 0.2
RHYN | 0.448
RHRT | 0.788
RHWK | ≤ 0.2
RHWT | 0.692
RHRY | 0.473
ITCG | ≤ 0.2
LTNS | ≤ 0.2
TGVT | ≤ 0.2
VSLW | ≤ 0.2
SSDD | ≤ 0.2

Variant | one-hybrid fitness for binding parS DNA
RLIQ | ≤ 0.2
RLIC | 0.938
RLPF | ≤ 0.2
RLPR | ≤ 0.2
RLPC | 0.681
RLIF | ≤ 0.2
SDVC | ≤ 0.2
QSHD | ≤ 0.2
RMNA | 0.606
RMDA | 0.572
SISG | ≤ 0.2
RVHS | 0.972
RVSP | ≤ 0.2
RVQS | 0.989
RVSS | 0.975
RVQH | 0.223
RVGP | ≤ 0.2
RVGH | ≤ 0.2
RVSN | 0.426
RVQD | ≤ 0.2
RVGS | 0.954
RVHN | 0.425
RVHH | 0.235
IMHT | ≤ 0.2

Variant | one-hybrid fitness for binding parS DNA
WTRR | ≤ 0.2
ISNF | ≤ 0.2
FYDL | ≤ 0.2
IAGR | ≤ 0.2
TAIN | ≤ 0.2
RVWN | 0.478
RVYS | 1.04
RVRD | ≤ 0.2
RVCD | ≤ 0.2
RVCH | ≤ 0.2
RVCS | 1.03
RVRN | 0.409
RVYH | 0.263
RVRS | 0.895
RVYD | 0.216
RVWS | 1.05
RVWD | 0.212
MMSR | ≤ 0.2
MHFY | ≤ 0.2
QASI | ≤ 0.2
TREC | ≤ 0.2
PYKT | ≤ 0.2
HPDN | ≤ 0.2
KRKQ | ≤ 0.2

Variant | one-hybrid fitness for binding parS DNA
KLMV | ≤ 0.2
RVLS | 1.03
RVLP | ≤ 0.2
RVLH | 0.229
TMII | ≤ 0.2
RSVK | ≤ 0.2
RSVM | 0.265
RCVG | 0.991
RPVG | ≤ 0.2
RSVG | 0.89
RDVG | ≤ 0.2
MFMG | ≤ 0.2
RFCF | ≤ 0.2
TLGM | ≤ 0.2
RMGL | ≤ 0.2
RSGH | 0.208
RKGC | 0.827
RSGC | 0.956
RKGF | ≤ 0.2
RCGC | 0.97
RMGM | 0.315
RMGC | 0.952
RPGC | ≤ 0.2
RDGC | ≤ 0.2

Variant | one-hybrid fitness for binding parS DNA
RKGR | ≤ 0.2
RSGP | ≤ 0.2
QVMA | ≤ 0.2
QTTD | ≤ 0.2
LGCG | ≤ 0.2
PLWY | ≤ 0.2
QQVF | ≤ 0.2
HPKR | ≤ 0.2
DNQS | ≤ 0.2
YLEP | ≤ 0.2
MTEN | ≤ 0.2
RHGY | 0.429
RHGK | ≤ 0.2
RAGC | 0.968
RAGF | 0.247
RAGY | 0.473
RRGC | 0.593
RLGC | 0.97
RRGQ | ≤ 0.2
RLGM | 0.352
RLGK | ≤ 0.2
RHGC | 0.896
RRGR | ≤ 0.2
DSNT | ≤ 0.2

Variant | one-hybrid fitness for binding parS DNA
KDLS | ≤ 0.2
GQVC | ≤ 0.2
YDLG | ≤ 0.2
KTAM | ≤ 0.2
RIGF | 0.234
RIGC | 0.955
RFGC | 0.882
RFGR | ≤ 0.2
RIGM | 0.268
NFGC | ≤ 0.2
NLSL | ≤ 0.2
LPEL | ≤ 0.2
PHQK | ≤ 0.2
LEDW | ≤ 0.2
EWQP | ≤ 0.2
ATNC | ≤ 0.2
RHHP | ≤ 0.2
RMHT | 0.946
RIHH | ≤ 0.2
RHHT | 0.869
RPHT | ≤ 0.2
RIHT | 0.936
RHHH | ≤ 0.2
RCHT | 0.906

Variant | one-hybrid fitness for binding parS DNA
RIHP | ≤ 0.2
RMHP | ≤ 0.2
REHT | ≤ 0.2
RMHH | 0.274
RGFW | ≤ 0.2
HQMY | ≤ 0.2
VSHP | ≤ 0.2
WWRR | ≤ 0.2
RVEY | 0.353
LLVS | ≤ 0.2
PHSW | ≤ 0.2
HGMV | ≤ 0.2
SLSC | ≤ 0.2
PKWC | ≤ 0.2
SQSD | ≤ 0.2
HHCS | ≤ 0.2
CACK | ≤ 0.2
TVNL | ≤ 0.2
YQLS | ≤ 0.2
RTHK | ≤ 0.2
RSHN | 0.412
RSHT | 0.876
RTHT | 0.908
RSHD | ≤ 0.2

Variant | one-hybrid fitness for binding parS DNA
RTHM | 0.317
PPLK | ≤ 0.2
HGKG | ≤ 0.2
TTRW | ≤ 0.2
YNRL | ≤ 0.2
YMLS | ≤ 0.2
RSKQ | ≤ 0.2
RDKG | 0.274
RCKG | 0.89
RSKR | ≤ 0.2
RSKG | 0.944
RPKG | ≤ 0.2
NLKV | ≤ 0.2
YAAA | ≤ 0.2
TCWR | ≤ 0.2
WDTT | ≤ 0.2
VAYM | ≤ 0.2
AACS | ≤ 0.2
GVIV | ≤ 0.2
RGAH | ≤ 0.2
RGAS | 0.734
RGAD | ≤ 0.2
RGFS | 0.584
RGFH | ≤ 0.2

Variant | one-hybrid fitness for binding parS DNA
RGFD | ≤ 0.2
QGMN | ≤ 0.2
VPQV | ≤ 0.2
SYEL | ≤ 0.2
RWYN | 0.223
RWSS | 0.912
RWPS | 0.444
RWSH | ≤ 0.2
RWID | ≤ 0.2
RWWF | ≤ 0.2
RWWS | 0.644
RWSP | ≤ 0.2
RWYH | ≤ 0.2
RWYS | 0.803
RWIS | 0.609
RWWN | ≤ 0.2
STYW | ≤ 0.2
GPTL | ≤ 0.2
